Data: PubChem BioAssay AID1159580 (chemical genetic matrix, 2015)
About 2,000 (36%) of roughly 5,500 compounds were called active. Another 18% or so got no clear call; they are omitted. Rule as the data show it: active = normalized growth mostly below about 0.91 (no sharp cut-off); inconclusive = no clear call, values can overlap the other calls; inactive = mostly above about 0.92. The list shows a part of the results.

Experiment: chemical genetic growth profiling, strain panel (AID 1159580);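 also: tested at 20 µM; growth read once vehicle control cultures reached saturation at 30 °C; 1 = growth at the plate median or of vehicle wells; lower values mean less growth of the strain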
Conditions: growth OD

Measured: normalized growth

O=C1c2ccccc2C(=O)N1CN1CCC(O)(c2ccc(Cl)cc2)CC1
inactive: S. cerevisiae deletion strains, locus YAL013W, strain DEP1, hits give low values 0.975 | S. cerevisiae deletion strains, locus YBR229C, strain ROT2, hits give low values 0.982 | S. cerevisiae deletion strains, locus YDL101C, strain DUN1, hits give low values 0.988 | S. cerevisiae deletion strains, locus YDL134C, strain PPH21, hits give low values 1.01 | S. cerevisiae deletion strains, locus YDR150W, strain NUM1, hits give low values 1.01 | S. cerevisiae deletion strains, locus YEL061C, strain CIN8, hits give low values 0.991 | S. cerevisiae deletion strains, locus YGR078C, strain PAC10, hits give low values 0.981 | S. cerevisiae deletion strains, locus YGR229C, strain SMI1, hits give low values 0.999 | S. cerevisiae deletion strains, locus YHR030C, strain SLT2, hits give low values 0.953 | S. cerevisiae deletion strains, locus YHR087W, strain rtc3, hits give low values 0.99 | S. cerevisiae deletion strains, locus YJR043C, strain POL32, hits give low values 0.966 | S. cerevisiae deletion strains, locus YJR075W, strain HOC1, hits give low values 0.987 | S. cerevisiae deletion strains, locus YKL190W, strain CNB1, hits give low values 1.01 | S. cerevisiae deletion strains, locus YLR039C, strain RIC1, hits give low values 0.988 | S. cerevisiae deletion strains, locus YLR058C, strain SHM2 (second series), hits give low values 0.978 | S. cerevisiae deletion strains, locus YLR085C, strain ARP6, hits give low values 1.06 | S. cerevisiae deletion strains, locus YLR262C, strain YPT6, hits give low values 0.93 | S. cerevisiae deletion strains, locus YML094W, strain GIM5, hits give low values 1.02 | S. cerevisiae deletion strains, locus YMR219W, strain ESC1, hits give low values 0.993 | S. cerevisiae deletion strains, locus YMR263W, strain SAP30, hits give low values 0.926 | S. cerevisiae deletion strains, locus YNL128W, strain TEP1, hits give low values 0.987 | S. cerevisiae deletion strains, locus YNL153C, strain GIM3, hits give low values 1.02 | S. cerevisiae deletion strains, locus YNL298W, strain CLA4 (second series), hits give low values 0.974 | S. cerevisiae deletion strains, locus YNL322C, strain KRE1, hits give low values 0.985 | S. cerevisiae deletion strains, locus YNR030W, strain Alg12, hits give low values 0.991 | S. cerevisiae deletion strains, locus YPL055C, strain LGE1, hits give low values 0.947 | S. cerevisiae deletion strains, locus YPL241C, strain CIN2, hits give low values 1.01 | S. cerevisiae deletion strains, locus YPR135W, strain CTF4, hits give low values 0.94 | S. cerevisiae strains, strain wild type, hits give low values 0.992
